Methyltransferases: Primary Screen for Target Class Profiling of Small Molecule Inhibitors of Methyltransferases; purified enzyme, MTase-Glo SAH luminescence; stronger effect = lower value; calls only at 40 µM; AID 1745853, 2022; 25,000 compounds, 3.9% hits; call rule not given here
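Each enzyme was assayed with SAM and its substrate. SAH formation detected by MTase-Glo luminescence; single-point 40 uM screen[…].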
Large screens that a line does not name were inactive. This is one part of a sample in which hits are shown more often than they occur.

CCc1ccc(NC(=O)c2sc(=S)n3c2[nH]c(=O)c2cc(Cl)ccc23)cc1	none
CC1(C(=O)NC2CCCCCCC2)Cn2c(ccc2-c2ccccc2)C(=O)N1CC1CCCO1 (stereo not drawn)	none
CC1(C)CC[C@]2(C(=O)O)CC[C@]3(C)C(=CCC4[C@@]5(C)C[C@@H](O)[C@H](O)[C@@](C)(CO)C5[C@H](O)C[C@]43C)[C@@H]2C1 (stereo partly drawn)	none
CNC(=O)c1cc(C2CC2)nc2onc(C3CCN([S+](=O)([O-])c4ccccc4)C3)c12 (stereo not drawn)	none
CC(C)c1cc2n(n1)CC(C)(C(=O)NC1CCCCC1)N(Cc1cccc(Cl)c1)C2=O (stereo not drawn)	none
CC(C)C(=O)OC[C@H]1O[C@H](O[C@H]2O[C@H](CO)[C@@H](O)[C@H](O)[C@H]2O)[C@H](O)[C@@H](O)[C@@H]1O	none
COC(=O)c1cc2n(n1)CC(C)(C(=O)NC1CCCCCC1)N(Cc1ccc(C)cc1)C2=O (stereo not drawn)	none
CC1CCCC(NC(=O)Cn2c(=O)oc3cc(S(=O)(=O)NCc4ccccc4)ccc32)C1C (stereo not drawn)	none
CCCN1C(=O)c2cc(C(=O)NCc3ccc(OCC)cc3)nn2CC1(C)C(=O)NC1CCCC1 (stereo not drawn)	none
CN1C(=O)CC[C@]2(C(=O)NCc3ccco3)CCCC[C@@H]12	none
CCCCOc1ccc(CNC(=O)c2cc3n(n2)CC(C)(C(=O)NCc2ccc(C)cc2)N(C)C3=O)cc1 (stereo not drawn)	none
CCC(C)NC(=O)c1ccc2c(=O)n(C)c3nn(Cc4ccc(F)cc4)c(=O)n3c2c1 (stereo not drawn)	none
COc1ccc2cc3n(c2c1)CC(C)(C(=O)NC1CCCC1)N(c1cccc(Cl)c1)C3=O (stereo not drawn)	none
COc1cccc(C(=O)NC2CCN(c3cc(-c4cccs4)[nH]n3)CC2)c1OC	none
COc1ccc(CNC(=O)CCc2nnc3n(Cc4ccc(Cl)cc4)c(=O)c4ccccc4n23)cc1	none
CC(C)C[C@H](C(=O)O)c1cc(-c2ccc(C(F)(F)F)cc2)cc(-c2ccc(C(F)(F)F)cc2)c1	Methyltransferases active
CC1CCCC2OC2C(=O)c2c(O)cc(O)cc2CC(=O)O1 (stereo not drawn)	none
Cc1ccc(Cn2c(=O)c3ccccc3n3c(=O)n(CC(=O)NCc4ccccc4Cl)nc23)cc1	none
Nc1nonc1C(=Nc1ccc(F)c(Cl)c1)NO	none
CCOC(=O)c1ccc2c(c1)[C@@H]1C=CC[C@@H]1[C@H](c1cccc(Cl)c1)N2	none
CCCCOc1ccc(C(=O)Nc2ccc(F)cc2F)cc1	none
COc1ccccc1CN1C(=O)c2ccc(-c3ccccc3)n2CC1(C)C(=O)NC1CCC(C)CC1 (stereo not drawn)	none
C=C1C(=O)OC2C1CCC1(C)C(O)CC=C(C)C21 (stereo not drawn)	Methyltransferases active
Cc1cc(NC2CCCCC2)nc(-n2nc(C)cc2C)n1	none
C=C1C(=O)O[C@@H]2/C=C(\CO)CC/C=C(\CO)[C@H](OC(C)=O)C(OC(=O)C(C)CC)C12 (stereo partly drawn)	none
CC(C)(C)c1cc2n(n1)CC(C)(C(=O)NC1CCCCC1)N(Cc1ccccc1)C2=O (stereo not drawn)	none
COc1c(Nc2ncc(Cl)c(N[C@H]3[C@@H](C(N)=O)[C@@H]4C=C[C@H]3C4)n2)ccc2c1CC[C@@H](N1CCOCC1)CC2	none
CCCn1cnc2cc(CNS(=O)(=O)c3ccc(F)cc3)ccc21	none
CCOCCCNC(=O)C1c2c(n(C)c3ccccc23)SCC(=O)N1c1ccc(C(=O)OCC)cc1 (stereo not drawn)	none
CC(=O)Nc1c2n(c3ccccc13)CC(C)(C(=O)NC1CCCCC1)N(C1CCC(C)CC1)C2=O (stereo not drawn)	none
COc1c2c(c(C)c3c1C(=O)OC3)OC1(C)CC(O)C3(O)C(C)(C)OC(=O)CCC3(C)C1C2 (stereo not drawn)	none
CCc1cc2c(cc3n2CC(C)(C(=O)NC2CCCCCC2)N(CCN(CC)CC)C3=O)s1 (stereo not drawn)	none
COc1cccc(CN2C(=O)c3nc4ccccc4n3CC2(C)C(=O)NC2CCCCC2C)c1 (stereo not drawn)	none
CCOCCCN1C(=O)c2ccc(-c3ccco3)n2CC1(C)C(=O)NC1CCCCC1 (stereo not drawn)	none
CCOCCCNC(=O)C1c2c(n(C)c3ccccc23)SCC(=O)N1c1ccccc1CC (stereo not drawn)	none
CN1CCc2c(n(Cc3ccc(C(=O)NO)cc3)c3ccccc23)C1	Methyltransferases active
O=C1CN(Cc2ccc(-c3ccccc3)cc2)CCN1c1ccc(Cl)nn1	none
COc1ccc(OC)c(NC(=O)c2sc(=S)n3c2[nH]c(=O)c2ccc(Cl)cc23)c1	Methyltransferases active
O=C(/C=C/c1ccccc1)OC[C@H]1O[C@@H](OC(=O)c2cc(O)c(O)c(O)c2)[C@H](O)[C@@H](O)[C@@H]1O	Methyltransferases active
COc1ccc(CN2C(=O)c3ccc(-c4ccccc4)n3CC2(C)C(=O)NC2CCCC2)cc1 (stereo not drawn)	none
CC(C)CCn1c(=O)c2ccc(C(=O)NC(C)C)cc2n2c(=O)n(CC(=O)c3ccc(Cl)cc3)nc12	none
CCOc1cccc(C2c3cccn3-c3sc4c(c3CN2C(=O)Nc2cc(OC)ccc2OC)CCCC4)c1 (stereo not drawn)	none
COc1cc2c(cc1OC)CN(CCc1ccc(NC(=O)c3cccc4c(=O)c5cccc(OC)c5[nH]c34)cc1)CC2	Methyltransferases active
CC1(C(=O)NC2CCCCCC2)Cn2c(ccc2-c2ccco2)C(=O)N1CCCN1CCCCC1 (stereo not drawn)	none
CC(C)OCCCNC(=O)c1cc2n(n1)CC(C)(C(=O)NCc1ccc(F)cc1)N(C)C2=O (stereo not drawn)	none
Cc1ccc(Cn2c(=O)c3ccccc3n3c(CCC(=O)N4CCC(Cc5ccccc5)CC4)nnc23)cc1	none
O=c1[nH]ccc2nc(-c3ccc(CN4CCC(c5nc(-c6ccccn6)n[nH]5)CC4)cc3)c(-c3ccccc3)cc12	Methyltransferases active
CC1(C)CCC2(C(=O)OC3OC(CO)C(O)C(O)C3O)CCC3(C)C(=CCC4C5(C)CCC(OC6OC(C(=O)O)C(OC7OC(CO)C(O)C(O)C7O)C(OC7OC(CO)C(O)C(O)C7O)C6O)C(C)(C)C5CCC43C)C2C1 (stereo not drawn)	none
COc1ccccc1CNC(=O)C1c2c(n(C)c3ccccc23)SCC(=O)N1c1ccccc1F (stereo not drawn)	none
CCCn1c(=O)c2ccc(C(=O)NC(C)CC)cc2n2c(=O)n(CC(=O)c3ccc(F)cc3F)nc12 (stereo not drawn)	none
CC(=O)O[C@@H]1[C@@H](O)[C@H](C)O[C@@H](O[C@H]2[C@@H]3C=CO[C@@H](O[C@@H]4O[C@H](CO)[C@@H](O)[C@H](O)[C@H]4O)[C@@H]3[C@@]3(CO)O[C@@H]23)[C@@H]1OC(=O)/C=C/c1ccccc1	none
CCCCOc1ccccc1-c1cc2n(n1)CC(C)(C(=O)NC1CCCCCC1)N(CCOC)C2=O (stereo not drawn)	none
CNC(=O)c1ccc2c(C(=Nc3cccc(CN(C)C)c3)c3ccccc3)c(O)[nH]c2c1	Methyltransferases active
C=C1C(=O)OC2/C=C(\C)CC/C=C(\C=O)C(OC)C(OC(=O)C(C)CC)C12 (stereo not drawn)	Methyltransferases active
O=C(Cc1ccccn1)N1CCC2(CC1)CCN(Cc1cccs1)c1ccccc1O2	none
Cc1ccccc1N1C(=O)c2cc3occc3n2CC1(C)C(=O)NC1CCCCCC1 (stereo not drawn)	none
CCS(=O)(=O)c1cccc(-c2cc(C(=O)NC3CCN(C)CC3)c(C)c3[nH]c4ncc(C)cc4c23)c1	Methyltransferases active
COc1ccccc1N1CCN(C(=O)CCc2nnc3n(Cc4ccc(C)cc4)c(=O)c4ccccc4n23)CC1	none
CCCCOc1cc2oc(=O)cc(-c3ccccc3)c2cc1Cl	none
CCCn1c(=O)c2ccc(C(=O)NC(C)C)cc2n2c(=O)n(CC(=O)Nc3ccccc3)nc12	none
